D1 potentiator – enhances dopamine response at the human D1 receptor; potentiation, % at 10 µM; 0.036% of 360,000 active; P21728; HEK293 TREx D1 cells, calcium flux, dopamine EC20 potentiation; in the data active = potentiation above about 30%; also: 0% is about no effect
Target sequence (P21728 whole entry, looked up): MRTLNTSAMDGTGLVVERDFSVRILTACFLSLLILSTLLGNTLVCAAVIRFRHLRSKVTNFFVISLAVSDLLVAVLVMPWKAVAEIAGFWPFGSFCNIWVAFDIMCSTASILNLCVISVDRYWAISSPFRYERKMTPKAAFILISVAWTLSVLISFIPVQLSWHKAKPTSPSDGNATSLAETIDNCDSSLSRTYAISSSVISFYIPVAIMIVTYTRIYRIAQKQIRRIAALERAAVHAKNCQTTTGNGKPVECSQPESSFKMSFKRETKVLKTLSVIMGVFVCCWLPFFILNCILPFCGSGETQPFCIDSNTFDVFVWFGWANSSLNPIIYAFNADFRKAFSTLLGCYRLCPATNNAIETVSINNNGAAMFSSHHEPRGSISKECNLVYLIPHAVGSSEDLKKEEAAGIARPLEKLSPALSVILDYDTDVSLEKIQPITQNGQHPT
DRD3 agonist – agonists of human D3 dopamine receptor. P35462. D3R DiscoveRx beta-arrestin cells, luminescence, 90 min. max activation, %. 0.58% of 410,000 active. AID 652048; in the data active = max activation above about 30%; also: 0% is about no effect
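Agonist-mode cell screen: cells plated at 1500/well and incubated overnight at 37 °C, then exposed to library compounds for 90 min at 37 °C. Detection reagent was added for 30–60 min at room temperature, and luminescence was read.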
D3 antag – antagonists of human D3 dopamine receptor | P35462 | D3R cells, DiscoveRx beta-arrestin luminescence, antagonist mode; hits give low values | max response, negative = inhibition, % | 2.5% of 360,000 active; in the data active = max response below about -50%; inconclusive = no clear call, values can overlap the other calls; also: % is scaled to controls: 0 for no effect and ±100 for the full control effect
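Cells expressing the human receptor were seeded at 1500 cells/well, incubated overnight at 37 degrees C in 5% CO2, then exposed to library compounds with dopamine controls for 90 minutes at 37 degrees C before luminescent detection.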
D1 antagonist – blocks dopamine activation of the human D1 receptor. P21728. activity change, negative = inhibition, % at 10 µM. 3.2% of 360,000 active. AID 504652. HEK293 TREx D1 cells, calcium flux, dopamine EC80; hits give low values; in the data active = activity change below about -30%; also: % is scaled to controls: 0 for no effect and ±100 for the full control effect
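Tetracycline-induced HEK293 T-REx cells with force-coupled D1 receptor were loaded with a no-wash calcium dye. Compound was added after a 10 s baseline and read kinetically for 180 s; EC80 dopamine was then added and calcium flux followed another 180 s.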
D1 agonist – human D1 receptor agonism; P21728; HEK293 T-REx D1 cells, calcium flux, agonist mode; activation, % at 2 µM; 1% of 360,000 active; AID 504660; in the data active = activation above about 30%; also: 0% is about no effect
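Tetracycline-induced HEK293 TREx D1 cells, force-coupled to calcium signalling, were dye-loaded with a no-wash calcium kit. Compound was pin-added after a 10 s baseline. Fluorescence was read kinetically at 1 cycle/s for 180 s, with calcium rises flagged as agonism.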
Active calls of the source: *; ? = inconclusive; . = not tested or not shown; ! = a repeat was not active. An excerpt weighted towards active compounds, which were near 6% of everything screened.

SMILES | D1 potentiator | DRD3 agonist | D3 antag | D1 antagonist | D1 agonist
O=C(O)/C=C/C(=O)Nc1cccc(C(F)(F)F)c1 | 1.6 | -3.5 | -0.6 | -4.6 | 3.4
Cc1ccc(C(O)c2nc3ccccc3n2C)cc1 (centres undefined) | -1.3 | 0.4 | 23.4 | 1.7 | 10.3
O=C(CN1C(=O)c2ccccc2S1(=O)=O)N1CCN(Cc2ccc3c(c2)OCO3)CC1 | 0.5 | 0.1 | -3.3 | 1.1 | 8.3
COc1cc(OC)c(NC(=O)N2CCc3c([nH]c4ccccc34)C2c2ccccc2F)cc1Cl (centres undefined) | -1.4 | -7.6 | . | -6.5 | 0.7
O=C1c2cccc3c(N4CCCCC4)ccc(c23)C(=O)N1CCO | -3.9 | 3.2 | 14.5 | 4.1 | 108.6*
CC(C)c1ccc(C(O)c2nc3ccccc3n2C)cc1 (centres undefined) | 1.7 | 6.1 | -3.0 | -36.1* | 10.6
CC(=O)c1ccc(NC(=O)c2cnc(N3CCCC3)nc2C)cc1 | -0.8 | 7.0 | . | -1.3 | 0.9
Nc1c(C(=O)O)ccc2c1C(=O)c1ccccc1C2=O | -0.6 | -11.5 | ? | -0.6 | -2.7
Cc1noc(/C=C/c2cccnc2)c1[N+](=O)[O-] | -9.2 | -4.2 | -4.0 | 2.2 | 3.7
COc1cc(O)c(C(=O)/C=C/c2ccccc2)c(OC)c1 | -3.0 | 3.8 | 38.5 | -55.6* | 1.6
Cc1ccc(NC(=O)c2oc3ccc(S(=O)(=O)N4CCCCC4)cc3c2C)cc1C | -0.8 | 3.0 | . | -31.5* | -1.5
CC1=Nc2cc(C(=O)N3CCCCC3)ccc2Sc2ccc(C)cc21 | -6.0 | 3.7 | 1.2 | -43.5*! | 11.6
Cc1cc(OCC(=O)Nc2ccc(S(=O)(=O)N3CCN(C)CC3)cc2)cc(C)c1Cl | -5.6 | 0.8 | ? | -69.6* | 10.2
Oc1c(Cl)cc(Cl)cc1/C=C/c1ccc2cccc(O)c2n1 | -1.4 | 32.2* | 1.3 | -13.7 | 114.0*
O=[N+]([O-])c1ccc(N2CCCCC2)s1 | -8.7 | -6.2 | -22.5 | -6.4 | 4.8
Cc1nc2ccccc2n1S(=O)(=O)c1ccc(Br)cc1 | -10.6 | -13.3 | -17.2 | -44.2* | 4.5
CCC(c1nnnn1-c1ccc2c(c1)OCCO2)N1CCN(CCN2CCOCC2)CC1 (centres undefined) | . | -10.1 | -16.3 | . | .
Cc1ccc([N+](=O)[O-])cc1NC(=S)NCCc1ccccc1 | -4.1 | -16.1 | ? | -35.8* | 23.4
CCN1CCN(c2nc(-c3ccccc3)c3ccccc3n2)CC1 | . | -23.7 | -82.1* | 18.2 | 4.7
CC(=O)Nc1ccc(S(=O)(=O)Nc2cccc3cccnc23)cc1 | -6.6 | -1.1 | -17.7 | -55.5* | 2.4
COc1ccc(CNC(=O)Cc2c(C)c3cc4c(C)coc4c(C)c3oc2=O)cc1OC | 1.4 | 10.2 | . | -0.1 | 0.2
Cc1ccccc1C(=O)N=c1ccn(-c2nc3ccccc3nc2NS(=O)(=O)c2ccc(F)cc2)cc1 | -6.0 | 4.4 | 0.6 | -24.8 | 70.0*
Cn1nc(C(=O)OCc2ccc(F)cc2)c2ccccc2c1=O | -4.8 | 6.4 | 3.5 | -14.4 | 3.3
CCC(=O)Oc1ccc2c(c1)O/C(=C\c1ccco1)C2=O | -2.3 | 10.9 | -1.9 | 9.5 | 43.0*
CCN(CC)CCNC(=O)c1ccc(NC(=O)c2cc(-c3ccco3)nc3ccccc23)cc1 | 1.2 | -4.5 | -7.8 | -39.8* | 2.0
SMILES | D1 potentiator | DRD3 agonist | D3 antag | D1 antagonist | D1 agonist
CCCn1ncc(OC)c(Cl)c1=O | -2.1 | 7.2 | 5.3 | -59.4* | -0.8
OCCC1CN(Cc2cc3c(cc2Cl)OCO3)CCN1Cc1ccccc1 (centres undefined) | 5.1 | -24.2 | -52.7* | -9.6 | 6.9
CCOC(=O)C1(C)CCN1C(=O)c1cccc(Cl)c1 (centres undefined) | . | 48.5* | 0.0 | . | .
O=[N+]([O-])c1ccc(N2CCN(c3ccc([N+](=O)[O-])cc3CO)CC2)c(CO)c1 | -4.7 | -2.3 | -1.3 | -19.9 | 10.1
O=C1CCCC2=C1C(c1ccc(Cl)cc1)N1C(=O)CCSC1=N2 (centres undefined) | 2.5 | -4.5 | -7.6 | -0.5 | 4.5
COc1ccc(CNC(=O)CSCc2ccc(C)cc2)c(OC)c1 | -0.5 | 2.1 | . | 8.7 | -1.6
CCN(CC)c1cc2c(cc1F)c(=O)c(S(=O)(=O)c1cccc(C)c1)cn2C | -0.3 | -19.5 | . | -19.7 | -1.1
COc1ccccc1/C=C/CN1CCC(n2nccc2NC(=O)CCc2ccccc2)CC1 | -7.8 | -3.9 | ? | -11.8 | 31.1*
CCCCOc1ccc(C(=O)NCCc2sc3nc(-c4ccc(OC)cc4)nn3c2C)cc1 | -2.5 | -20.2 | . | . | 1.6
COc1ccc(-c2cc(C(=O)O)c3c(C)nn(-c4ccccn4)c3n2)cc1 | -5.2 | -3.8 | -7.0 | -40.1* | 4.2
Cc1ccc(Cn2c(C)c(CNCc3ccccc3F)c(C(=O)O)c2C)cc1 | -2.4 | 3.5 | . | 15.1 | -1.2
Cc1ccc(OCC(=O)Nc2ccc(S(=O)(=O)N(C)C3CCN(C)CC3)cc2)c(C)c1 | -11.4 | -7.0 | 1.0 | -24.0 | 19.7
COC(=O)c1cccc(Nc2nn3c(=O)c4cc5c(cc4nc3s2)OCO5)c1 | -0.1 | 3.0 | . | -4.2 | -1.3
COc1cccc(NC(=O)c2ccc(-c3nc(COc4ccccc4)c(C)o3)cc2)c1 | -7.3 | 61.6* | . | -17.5 | 12.0
Cc1ccc(C(=O)Nc2ccccc2Sc2ccccc2)cc1 | -6.3 | -6.7 | ? | -8.1 | 4.1
CCCSC1=C(C#N)C(c2ccc(O)c(OC)c2)CC(=O)N1 (centres undefined) | . | -14.1 | 0.0 | -53.3* | 2.1
Cc1ccccc1OCCC(=O)Nc1ccc(S(=O)(=O)N(C)C2CCN(C)CC2)cc1 | -1.1 | -28.1 | -61.4* | -66.1* | 55.4*
CCOc1ccc(CCNC(=O)c2ccc(C)c(-n3cnc4cccnc43)c2)cc1 | -1.1 | 5.2 | . | -30.9* | -0.5
CSc1ncc(CN2CCCCC2C(=O)Nc2ccc(Oc3ccccc3)nc2)cn1 (centres undefined) | -6.3 | 4.3 | -6.3 | -31.3* | -0.1
COc1ccc(N2C(=O)NC(NS(=O)(=O)c3ccc(NC(C)=O)cc3)(C(F)(F)F)C2=O)cc1 (centres undefined) | -9.5 | 1.3 | 13.1 | -50.8*! | -1.6
COc1ccc(C(=O)Nc2ccc(Cl)c(S(=O)(=O)Nc3ccccc3OC)c2)cc1 | -7.0 | 24.3 | 9.9 | -8.7 | 10.9
Cc1ccc(/C=N/NC(=O)c2ccncc2)cc1 | -3.4 | -5.1 | ? | 8.8 | 4.5
Cc1ccc(-n2c(=O)[nH]c3cc(C(=O)NCc4ccccc4)ccc3c2=O)cc1 | -1.1 | 2.1 | . | -76.9* | 8.1
C=CCC(CC=C)(CNC(=O)C(=O)Nc1cccc(C(F)(F)F)c1)c1ccccc1 | 1.6 | -3.2 | . | -0.6 | 30.1*
O=C(Nc1ccc(F)cc1)OCCOc1ccc(Br)cc1 | 2.5 | 3.0 | 14.5 | -55.0* | 6.6
O=C1C(Cc2ccccc2)Nc2ncnc(N3CCc4ccccc4C3)c2N1Cc1ccccc1 (centres undefined) | . | 26.3 | -17.6 | . | .
Nc1ccccc1OCCOc1ccccc1N | 3.8 | 1.4 | -26.6 | -3.5 | 1.6

Assay outcomes (PubChem)
